About 79,000 compounds went through this panel and 15% of them were active in at least one assay; those are over-represented in the sample as a whole. The source made the active and inactive calls. No stated cut-off is given here; in the data, active means growth inhibition above about 70%; inactive means the rest.
Test: NCI Yeast Anticancer Drug Screen. Data for the rad18 strain (AID 177)
Conditions: S. cerevisiae rad18 mutant growth inhibition, stronger effect = higher value
Procedure: Growth inhibition of yeast strains with defined genetic alterations is measured as a screen for potential anti-cancer activity. Selected strains with alterations in DNA damage repair or cell cycle control were exposed to compounds and growth inhibition was measured relative to vehicle treated controls. The strain used in this assay is rad18

Measured: growth inhibition

COC(=O)C1=C(C(=O)OC)CC(n2nnc(C(=O)OC)c2C(=O)OC)=CC1
inactive: at 1.2 µM 0% | at 3.7 µM 1% | at 11.0 µM 0% | at 33.0 µM -1% | at 100.0 µM 1%

O=C(/C(=C/c1ccc(O)cc1)c1ccccc1)c1ccccc1
active: at 33.0 µM 98% | at 100.0 µM 86%
inactive: at 1.2 µM -29% | at 3.7 µM -33% | at 11.0 µM 17%

O=C(O)C1CCCCC1c1c2ccc(=O)cc-2oc2cc(O)ccc12 (stereo not given)
active: at 100.0 µM 93%
inactive: at 1.2 µM -12% | at 3.7 µM -18% | at 11.0 µM -3% | at 33.0 µM 25%

CC(=O)N1C=Cc2c(c(C)c3c([nH]c4ccccc43)c2C)C1
active: at 11.0 µM 91% | at 33.0 µM 96% | at 100.0 µM 96%
inactive: at 1.2 µM 23% | at 3.7 µM 44%

O=C(Cc1ccccc1)NNc1nc(NNC(=O)c2ccncc2)nc(Nc2ccc([N+](=O)[O-])cc2)n1
inactive: at 1.2 µM 9% | at 3.7 µM 26% | at 11.0 µM 50% | at 33.0 µM 57% | at 100.0 µM 49%

CCN1CCC(O)(c2ccc(Oc3ccc(Cl)cc3)cc2)C(C(=O)c2ccc(Oc3ccc(Cl)cc3)cc2)C1 (stereo not given)
inactive: at 1.2 µM -6% | at 3.7 µM 20% | at 11.0 µM -1% | at 33.0 µM -4% | at 100.0 µM 7%

CN(C)CC1=Nc2cccc3cccc(c23)N1
inactive: at 1.2 µM -3% | at 3.7 µM -20% | at 11.0 µM -14% | at 33.0 µM 1%
active: at 100.0 µM 70%

O=C1c2cccc3cccc(c23)C(=O)N1O
active: at 100.0 µM 81%
inactive: at 1.2 µM 6% | at 3.7 µM 3% | at 11.0 µM 13% | at 33.0 µM 41%
